Rows were chosen to be rich in hits. Some 1.4% of all compounds tested hit in one or more screens of this group.
TCR activator – activates T cell receptor signaling; primary human leukocytes, anti-CD3, IL-2 HTRF, 48 h; Potency, µM (titrated, usually from 9.22 µM), usual class: activators; 330,000 tested, under 10 active
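Primary human leukocytes incubated 48 hr with anti-CD3 beads plus compound, without co-stimulation. Secreted IL-2 measured by HTRF (europium cryptate/d2 anti-IL-2 pair, 320 nm excitation, 665 nm emission).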
IL2 activator – activates IL-2 in a cell-based reporter assay; IL-2 activation reporter assay, cell-based qHTS; stimulated with anti-CD3/CD4/CD28 beads; in transgenic mouse T cells; activation, % (series mostly up to about 46 µM); hit rate 0.065% among 360,000; in the data active means activation above about 50%; inconclusive means mostly about 30% to 49%
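Unstimulated transgenic mouse T cells preincubated 60 min with compound, then stimulated with anti-CD3/anti-CD4-coated beads plus anti-CD28 for 18 h at 37 degrees C. IL-2 response read as EGFP and DsRed fluorescence by plate cytometry.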
uPA generation – inhibitors of cell surface uPA generation. cell surface uPA generation assay, qHTS. Potency, µM (highest dose often 38.3 µM), hits mostly inhibitors. hit rate 0.31% among 330,000; active means well fitted inhibition curve with a large enough effect; inconclusive means small, poorly fitted or top-dose-only effect; inactive means no such curve, though single readings can be large or run the other way; tested in mouse RAW 264.7 cells; further: nearly all actives have a fitted effect of over 55% in size
BRCA1 expr up – activators of BRCA1 expression | Potency, µM (top dose mostly 46.1 µM), actives largely listed as activators | hit rate 1.1% among 380,000 | MCF7-BRCA1-FFLuc reporter, luminescence, 48 h; response scale: scaled: vehicle 0%, 10 µM genistein 100%; further: nearly all actives have a fitted effect of over 80% in size
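Reporter cells (MCF7, BRCA1 promoter-firefly luciferase) received library compounds across a concentration series for 48 h. End-point luminescence was measured and concentration-effect curves derived after normalization.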
p53 reactivation – mutant p53 re-activation in reporter cells; H1299 p53-A138V BP100-luciferase reporter, luminescence, 24 h; Potency, µM (titrated, usually from 92.2 µM), actives largely listed as activators; hit rate 0.063% among 320,000; further: nearly all actives have a fitted effect of over 45% in size
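H1299 (p53-null), stable ts p53-A138V + BP100-Luc; 1000 cells/well, Opti-MEM/10% FBS; cpd 4 pt, 1:5; 24 h, 37 deg C, 5% CO2; detection reagent 10 min RT; luminescence.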
Numbers stand for hits; - = inactive; ? = inconclusive; . = no result shown. Unless noted, the call rests on the fitted dose curve; in most records, active means well fitted curve in the direction sought with a large enough effect; inconclusive means small, poorly fitted or top-dose-only effect, or another doubt; inactive means no such curve, though single readings can be large; an effect the other way counts as inactive or inconclusive.

SMILES	TCR activator	IL2 activator	uPA generation	BRCA1 expr up	p53 reactivation
Nc1ccccc1SCC(=O)N1CCc2ccccc21	-	-	-	-	-
CCN(CC)CCNC(=O)C1CCN(c2cc(C)nc3c(-c4ccc(Cl)cc4)c(C)nn23)CC1	.	.	.	-	.
COc1cc(CN(C(=O)Nc2cccc(Cl)c2)c2ccccn2)cc(OC)c1OC	.	.	.	-	.
Cc1cc2nc(-c3ccc(SCc4ccc(C(=O)O)cc4)nc3)[nH]c2cc1C	-	-	-	11.2µM	-
Cc1ccc(O)c(C(=O)/C=C/c2ccc3c(c2)OCCCO3)c1	-	-	-	7.08µM	?
Cc1ccc(OCC(=O)NC(=S)Nc2ccccn2)c(Br)c1	-	-	-	11µM	-
Cc1cc(C)cc(NC(=O)c2sc3nc(C)cc(C)c3c2N)c1	-	-	-	3.98µM	-
C/C(=N\NC(=O)c1cccs1)c1ccc(C(=O)O)s1	-	-	-	14.1µM	?
CC/C(=N/Nc1cccc(C)c1)c1cnnc(SC)n1	-	189.6	-	-	-
O=C(CSc1nc(=O)n2cc(Cl)ccc2n1)Nc1ccc2c(c1)OCO2	-	311.8	-	-	-
CN(C)c1ccc(/C=C(/C#N)C(=O)NCc2ccccc2)o1	-	82.8	-	10µM	?
CCOc1ccc(N(C)C(=O)CS(=O)(=O)c2cccc3nsnc23)cc1	.	.	.	-	.
Cc1nc2ccccc2n1-c1ccccc1	-	-	-	-	-
COc1ccc(-n2c(C)n[nH]c2=O)cc1	-	-	-	-	-
O=C(NC(=S)Nc1ccccc1Br)c1ccco1	-	-	-	12.6µM	?
C/C(=N\NC(=O)c1cc2c(s1)CCC(C)C2)c1ccc[nH]1 (centres undefined)	-	-	?	5.01µM	.
CCCCOC(=O)c1ccc(N=Nc2c(C)c(C#N)c(O)[nH]c2=O)cc1	-	107	-	-	-
Cc1ccc(Cn2ccc(NC(=O)c3noc4c3CCCC4)n2)cc1	-	-	.	5.62µM	-
O=C(NC1CC1)c1cc2cc3ccccc3nc2s1	-	-	-	5.01µM	-
CCCOc1ccc(-c2nn(-c3ccccc3)cc2C2NC(=O)NC(C)=C2C(=O)OC)cc1C (centres undefined)	.	.	.	-	.
Cc1cc(C(=O)CCl)c(C)n1CCc1ccc(Cl)cc1	.	-	-	-	-
Fc1ccccc1N1CCN(c2ncnc3onc(-c4cccc(Cl)c4)c23)CC1	.	.	.	-	.
O=C1C2C3C=CC(CC3)C2C(=O)N1/N=C/c1c[nH]c2ccccc12 (centres undefined)	-	-	-	8.91µM	?
COc1ccc(NC(=S)Nc2ccccc2)cc1	-	-	-	-	-
CC(/C=N/NC(=O)c1cccnc1)=C\c1ccccc1	-	-	-	3.16µM	?
SMILES	TCR activator	IL2 activator	uPA generation	BRCA1 expr up	p53 reactivation
CN(C)S(=O)(=O)c1ccc(C(=O)Nc2ccc3ncccc3c2)cc1	-	-	-	12.6µM	-
Cc1ccc(NC(=O)C2CCCN(S(=O)(=O)c3c(C)n[nH]c3C)C2)c(C)c1 (centres undefined)	.	.	.	-	.
O=C(Cc1cccs1)NCc1cccc(Br)c1	-	-	-	4µM	-
O=C1/C(=C/Nc2ccc3c(c2)OCO3)CCc2ccccc21	-	-	-	?	-
COC(=O)c1c(-c2cccnc2)csc1NC(=O)c1ccc2c(c1)OCO2	-	-	-	2.2µM	?
O=C(Nc1ccccc1-c1nc2ccccc2[nH]1)c1ccc(S(=O)(=O)N2CCCCC2)cc1	-	-	.	-	-
CC(=O)c1ccc(NC(=O)C2CCN(S(=O)(=O)c3cccs3)CC2)cc1	-	-	-	8.91µM	-
CN(C(=O)c1cc(-c2ccc3c(c2)OCO3)on1)c1ccccc1	-	-	-	2.82µM	-
CCOc1cc(-c2ccc3c(c2)OCO3)cc(=[O+]CC)c2c(C)oc(C)c12	.	.	.	-	.
Cc1ccc(CNC(=O)CSC2=Nc3ccccc3N=C(c3ccc(F)cc3)C2)cc1	.	.	.	-	.
CC(C)C(NC(=O)C1CCCCC1)C(=O)Nc1ccc2c(c1)OCCO2 (centres undefined)	-	-	-	4.5µM	?
CCOC(=O)COc1cccc2c(=O)n(CC(=O)NCCc3ccccc3)ccc12	-	-	-	-	-
Cc1cccc(-c2nnc(-c3ccc(N)cc3)o2)c1	-	-	-	?	?
COc1ccc(NS(=O)(=O)c2cc(NC(=O)[C@@H](NC(=O)c3ccccc3)C(C)C)ccc2C)cc1	-	-	12.6µM	-	-
CN(Cc1ccccc1)S(=O)(=O)c1ccc(-c2cnc(C3CC3)o2)cc1	.	.	.	-	.
CCN(Cc1ccncc1)C(=O)c1cc(COc2ccc(OC)cc2Cl)on1	-	-	-	-	-
CCc1ccc(NC(=O)c2cc(C)on2)cc1	.	-	-	?	?
Cn1nnc2c(NCc3ccco3)ncnc21	.	.	.	-	.
COCc1nnc(NC(=O)c2ccc(S(=O)(=O)N3CCCc4ccccc43)cc2)o1	-	-	-	-	-
COC(=O)c1ccc2c(c1)N(CC(=O)Nc1cccc(C(F)(F)F)c1)C(=O)c1ccccc1S2	.	.	.	-	.
Cc1cc([N+](=O)[O-])ccc1NC(=O)c1csc(C)c1C	-	-	-	5.01µM	?
CCc1ccc(NCc2cc3ccc(OC)cc3n(CC(=O)Nc3ccc(F)cc3F)c2=O)cc1	.	.	.	-	.
O=[N+]([O-])c1ccc(CSc2nc3ccccc3[nH]2)cc1	-	-	-	4µM	?
C/C(=N/NC(=O)c1cccs1)c1c(C)[nH]n(-c2nc3ccccc3s2)c1=O	-	-	1.58µM	-	?
C=CCn1c(-c2ccc(OC)cc2)nc2ccccc21	-	-	-	10µM	-
SMILES	TCR activator	IL2 activator	uPA generation	BRCA1 expr up	p53 reactivation
CCOC(=O)c1ccc(NC(=O)Cn2c(=O)cc(C)c3c(C)nn(-c4ccc(CC)cc4)c32)cc1	.	.	.	-	.
Cc1ccc(C(=O)NCCn2c(N)c(C#N)c3nc4ccccc4nc32)cc1	-	54	-	-	-
CC(=C/c1ccccc1)/C=N/NC(=O)c1cnccn1	-	-	-	?	?
COc1ccc2nc(NC(=O)c3c(C)noc3C)sc2c1	-	-	?	2.82µM	?
COC(=O)c1c(-c2ccncc2)csc1NC(=O)c1ccoc1C	.	-	.	4.5µM	-
Oc1c(Br)cc(/C=N/Nc2nncc3ccccc23)cc1Br	-	-	-	8.9µM	?
CN(C)c1ccc(/C=C\C=C/c2ccnc3ccccc23)cc1	.	.	.	-	.
COc1ccc(-n2c(C)nn(CCOc3ccccc3)c2=O)cc1	-	-	-	10µM	-
Clc1ccc(-c2nc(-c3ccccn3)no2)cc1Cl	.	-	-	-	?
Cc1nn(C)c(C)c1CNC(=O)Nc1ccc2c(c1)OCO2	.	-	-	?	-
CCCCNC(=S)N1CCN(c2nc3ccccc3s2)CC1	-	-	-	-	-
O=C(c1cc(-c2ccc(Cl)c(Cl)c2)on1)N1CCCC1	.	.	.	.	-
Cc1ccc2c(c1)-c1onc(C(=O)N3CCN(c4ccc(Cl)cc4)CC3)c1CO2	.	.	.	-	.
CCOC(=O)c1ccc(NC(=O)N(CC)CC)cc1	-	-	-	2.51µM	?
O=C(NC1CCCCCC1)C(=S)NCc1ccccc1	.	-	-	11.2µM	-
c1ccc(CSc2nnc(-c3cccs3)o2)cc1	-	-	-	?	?

High-throughput results: PubChem BioAssay, National Center for Advancing Translational Sciences (NCATS)
